Laboratory results published in PubChem BioAssay (NCATS).
Records with an inconclusive call do not appear. Activity calls are given as the source filed them. Unless noted, calls follow the shape of the dose curve; as a rule, active = well fitted curve in the direction sought with a large enough effect; inconclusive = small, poorly fitted or top-dose-only effect, or another doubt; inactive = no such curve, though single readings can be large; an effect the other way counts as inactive or inconclusive.

Biological target: Alpha-galactosidase (Coffea arabica) (UniProt Q42656)
Sequence (Q42656 whole entry, looked up): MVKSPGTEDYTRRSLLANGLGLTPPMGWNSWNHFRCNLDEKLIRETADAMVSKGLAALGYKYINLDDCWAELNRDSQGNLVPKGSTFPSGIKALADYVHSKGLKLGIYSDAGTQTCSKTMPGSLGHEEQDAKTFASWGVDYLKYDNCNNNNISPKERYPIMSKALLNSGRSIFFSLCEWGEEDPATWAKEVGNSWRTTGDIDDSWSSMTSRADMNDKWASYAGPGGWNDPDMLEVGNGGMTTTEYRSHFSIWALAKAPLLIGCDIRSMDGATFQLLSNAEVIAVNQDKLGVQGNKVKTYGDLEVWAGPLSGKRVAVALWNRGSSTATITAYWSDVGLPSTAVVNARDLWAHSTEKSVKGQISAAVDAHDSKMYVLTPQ
Assay: Counterscreen for Glucocerebrosidase Inhibitors: qHTS Assay for Coffee Bean alpha-Galactosidase at pH 4.5 (AID 957);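 also: plate controls were enzyme alone for no effect and no enzyme for full effect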
Settings: purified coffee bean alpha-galactosidase, fluorogenic substrate; series mostly up to 76.9 µM; activity change, negative = inhibition: at the top concentration
Method in brief: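 Enzyme is added first (2 nM final), then compounds titrated from 0.7 nM to 77 uM, then 80 uM 4-methylumbelliferyl alpha-D-galactopyranoside; after 20 min at room temperature a pH 10 NaOH/glycine stop precedes fluorescence reading at 365/440 nm.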

Compound	activity change, negative = inhibition
COc1ccccc1NC(=O)Nc1nc(-c2cccnc2)nc2ccccc12	4.64% (inactive)
NCCCCCCNS(=O)(=O)c1cccc2c(Cl)cccc12	-3.32% (inactive)
CC1(C)C(=O)N(CCN2CCC(C(=O)c3ccc(F)cc3)CC2)c2ccccc21	-4.46% (inactive)
Cc1cccc(C)c1NC(=O)C[N+](C)(C)C	7.46% (inactive)
N#Cc1c(-c2ccccc2)no[n+]1[O-]	3.45% (inactive)
COC(=O)c1c(-c2cc(OC)c(OC)c(OC)c2)c2ccc(OCc3ccccn3)cc2c(=O)n1-c1ccc(N)cc1	-3.29% (inactive)
CCn1c(=O)c2[nH]c(-c3ccccc3)nc2n(CC)c1=O	-3.86% (inactive)
CC(C)C[C@H](N)CSSC[C@@H](N)CC(C)C	3% (inactive)
COc1[nH]c2ccc(F)cc2c1C(=O)OCC1CCN(CCNS(C)(=O)=O)CC1	1.82% (inactive)
COc1ccc2c(c1)c(CC(=O)N1CCOCC1)c(C)n2C(=O)c1ccc(Cl)cc1	-2.39% (inactive)
O=C1C(SCCO)=C(SCCO)C(=O)c2ccccc21	0.0203% (inactive)
NC(=NCCC[C@H](N)C(=O)O)NO	-1.44% (inactive)
NCCNS(=O)(=O)c1cccc2cnccc12	-2.87% (inactive)
CCSC(N)=Nc1ccc(C(F)(F)F)cc1	-1.88% (inactive)
Nc1ncnc2c1c(-c1ccc(Oc3ccccc3)cc1)cn2C1CCCC1	-3.65% (inactive)
Cc1cc(N)c2ccccc2[n+]1CCCCCCCCCCCCCC[n+]1c(C)cc(N)c2ccccc21	-0.774% (inactive)
CCCC(=O)NCCc1c2n(c3ccc(OC)cc13)Cc1ccccc1-2	-4.29% (inactive)
Cn1cnc2c(NC3CCCC3)ncnc21	-2.09% (inactive)
COc1ccc2c(c1)c(CC(=O)O)c(C)n2Cc1ccc(F)cc1	0.281% (inactive)
CN(C)CCCCSC(=N)N	-2.17% (inactive)
O=C(Nc1cc(C(=O)Nc2ccc(S(=O)(=O)O)cc2S(=O)(=O)O)cc(C(=O)Nc2ccc(S(=O)(=O)O)cc2S(=O)(=O)O)c1)Nc1cc(C(=O)Nc2ccc(S(=O)(=O)O)cc2S(=O)(=O)O)cc(C(=O)Nc2ccc(S(=O)(=O)O)cc2S(=O)(=O)O)c1	1.06% (inactive)
CCCCOC(=O)NS(=O)(=O)c1sc(CC(C)C)cc1-c1ccc(Cn2c(CC)nc3c(C)cc(C)nc32)cc1	-2.49% (inactive)
Cc1cc(C)c(NC(=O)C[C@H](CC(=O)O)c2cccc3ccccc23)c(C(=O)N2CCC3(CCCC3)CC2)c1	-1.34% (inactive)

Biological target: Alpha-galactosidase (Coffea arabica) (UniProt Q42656)
Assay: Counterscreen for Glucocerebrosidase Inhibitors: qHTS Assay for Coffee Bean alpha-Galactosidase at pH 5.9 (AID 998);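 also: plate controls were uninhibited enzyme for no effect and no-enzyme basal signal for full effect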
Settings: coffee bean alpha-galactosidase enzyme assay; series mostly up to 76.9 µM; activity, negative = inhibition: at the top concentration
Method in brief: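 Enzyme 2 nM + cpd (0.7 nM–77 uM titration) + 4-MU-alpha-Gal 80 uM, pH 5.9 citrate/Tween-20, RT 20 min, NaOH/glycine stop pH 10, fluor 365/440. Normalized to no-enzyme and full-activity controls; Hill-fit AC50.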

Compound	activity, negative = inhibition
COc1ccccc1NC(=O)Nc1nc(-c2cccnc2)nc2ccccc12	2.22% (inactive)
NCCCCCCNS(=O)(=O)c1cccc2c(Cl)cccc12	-2.44% (inactive)
CC1(C)C(=O)N(CCN2CCC(C(=O)c3ccc(F)cc3)CC2)c2ccccc21	1.26% (inactive)
Cc1cccc(C)c1NC(=O)C[N+](C)(C)C	2.52% (inactive)
N#Cc1c(-c2ccccc2)no[n+]1[O-]	1.54% (inactive)
COC(=O)c1c(-c2cc(OC)c(OC)c(OC)c2)c2ccc(OCc3ccccn3)cc2c(=O)n1-c1ccc(N)cc1	-4.67% (inactive)
CCn1c(=O)c2[nH]c(-c3ccccc3)nc2n(CC)c1=O	0.348% (inactive)
CC(C)C[C@H](N)CSSC[C@@H](N)CC(C)C	-0.329% (inactive)
COc1[nH]c2ccc(F)cc2c1C(=O)OCC1CCN(CCNS(C)(=O)=O)CC1	-0.542% (inactive)
COc1ccc2c(c1)c(CC(=O)N1CCOCC1)c(C)n2C(=O)c1ccc(Cl)cc1	-2.68% (inactive)
O=C1C(SCCO)=C(SCCO)C(=O)c2ccccc21	-0.488% (inactive)
NC(=NCCC[C@H](N)C(=O)O)NO	-2.09% (inactive)
NCCNS(=O)(=O)c1cccc2cnccc12	-0.293% (inactive)
CCSC(N)=Nc1ccc(C(F)(F)F)cc1	-3.18% (inactive)
Nc1ncnc2c1c(-c1ccc(Oc3ccccc3)cc1)cn2C1CCCC1	-2.49% (inactive)
Cc1cc(N)c2ccccc2[n+]1CCCCCCCCCCCCCC[n+]1c(C)cc(N)c2ccccc21	-4.36% (inactive)
CCCC(=O)NCCc1c2n(c3ccc(OC)cc13)Cc1ccccc1-2	-3.18% (inactive)
Cn1cnc2c(NC3CCCC3)ncnc21	-1.06% (inactive)
COc1ccc2c(c1)c(CC(=O)O)c(C)n2Cc1ccc(F)cc1	-1.94% (inactive)
CN(C)CCCCSC(=N)N	3.35% (inactive)
O=C(Nc1cc(C(=O)Nc2ccc(S(=O)(=O)O)cc2S(=O)(=O)O)cc(C(=O)Nc2ccc(S(=O)(=O)O)cc2S(=O)(=O)O)c1)Nc1cc(C(=O)Nc2ccc(S(=O)(=O)O)cc2S(=O)(=O)O)cc(C(=O)Nc2ccc(S(=O)(=O)O)cc2S(=O)(=O)O)c1	-1.42% (inactive)
CCCCOC(=O)NS(=O)(=O)c1sc(CC(C)C)cc1-c1ccc(Cn2c(CC)nc3c(C)cc(C)nc32)cc1	-5.15% (inactive)
Cc1cc(C)c(NC(=O)C[C@H](CC(=O)O)c2cccc3ccccc23)c(C(=O)N2CCC3(CCCC3)CC2)c1	-5.04% (inactive)

Test system: not listed separately
Assay: Validation screen for inhibitors of Lassa infection (AID 463096; calls by dose curve; also: potency is read from the fitted curve at half-maximal effect; as to activity change, negative = inhibition: % is scaled to controls: 0 for no effect and ±100 for the full control effect)
Settings: Lassa virus infection, cell-based; series mostly up to 46.1 µM; activity change, negative = inhibition: at the top concentration

Compound	activity change, negative = inhibition	Potency
COc1ccccc1NC(=O)Nc1nc(-c2cccnc2)nc2ccccc12	20.1% (inactive)	
NCCCCCCNS(=O)(=O)c1cccc2c(Cl)cccc12	-8.59% (inactive)	
CC1(C)C(=O)N(CCN2CCC(C(=O)c3ccc(F)cc3)CC2)c2ccccc21	-8.72% (inactive)	
Cc1cccc(C)c1NC(=O)C[N+](C)(C)C	-20% (inactive)	
N#Cc1c(-c2ccccc2)no[n+]1[O-]		10 µM (active)
COC(=O)c1c(-c2cc(OC)c(OC)c(OC)c2)c2ccc(OCc3ccccn3)cc2c(=O)n1-c1ccc(N)cc1	-0.497% (inactive)	
CCn1c(=O)c2[nH]c(-c3ccccc3)nc2n(CC)c1=O	-27.1% (inactive)	
CC(C)C[C@H](N)CSSC[C@@H](N)CC(C)C	-32.9% (inactive)	
COc1[nH]c2ccc(F)cc2c1C(=O)OCC1CCN(CCNS(C)(=O)=O)CC1	-15.7% (inactive)	
COc1ccc2c(c1)c(CC(=O)N1CCOCC1)c(C)n2C(=O)c1ccc(Cl)cc1	-26.9% (inactive)	
O=C1C(SCCO)=C(SCCO)C(=O)c2ccccc21		5.01 µM (active)
NC(=NCCC[C@H](N)C(=O)O)NO	5.73% (inactive)	
NCCNS(=O)(=O)c1cccc2cnccc12	-23.3% (inactive)	
CCSC(N)=Nc1ccc(C(F)(F)F)cc1	31.3% (inactive)	
Nc1ncnc2c1c(-c1ccc(Oc3ccccc3)cc1)cn2C1CCCC1	-38.4% (inactive)	
Cc1cc(N)c2ccccc2[n+]1CCCCCCCCCCCCCC[n+]1c(C)cc(N)c2ccccc21		7.08 µM (active)
CCCC(=O)NCCc1c2n(c3ccc(OC)cc13)Cc1ccccc1-2	-19.8% (inactive)	
Cn1cnc2c(NC3CCCC3)ncnc21	10.4% (inactive)	
COc1ccc2c(c1)c(CC(=O)O)c(C)n2Cc1ccc(F)cc1	11.9% (inactive)	
CN(C)CCCCSC(=N)N	9.69% (inactive)	
O=C(Nc1cc(C(=O)Nc2ccc(S(=O)(=O)O)cc2S(=O)(=O)O)cc(C(=O)Nc2ccc(S(=O)(=O)O)cc2S(=O)(=O)O)c1)Nc1cc(C(=O)Nc2ccc(S(=O)(=O)O)cc2S(=O)(=O)O)cc(C(=O)Nc2ccc(S(=O)(=O)O)cc2S(=O)(=O)O)c1	2.09% (inactive)	
CCCCOC(=O)NS(=O)(=O)c1sc(CC(C)C)cc1-c1ccc(Cn2c(CC)nc3c(C)cc(C)nc32)cc1	-40.4% (inactive)	
Cc1cc(C)c(NC(=O)C[C@H](CC(=O)O)c2cccc3ccccc23)c(C(=O)N2CCC3(CCCC3)CC2)c1	1.89% (inactive)	
